Values joined by “and” are separate entries in the source; they are usually repeats but may differ in a detail not shown here. Identical values can stand only once. Like-named read-outs stand apart in the source and are kept apart here.
Assays:
JNK1 = test system: T1, JNK1; settings: concentration: 1 μM, replicates: in singlicate, n = 1
T1 construct: gene MAPK8

JNK2 = test system: T2, JNK2; settings: concentration: 1 μM, replicates: in singlicate, n = 1
T2 construct: gene MAPK9

JNK3 = test system: T3, JNK3; settings: concentration: 1 μM, replicates: in singlicate, n = 1
T3 construct: gene MAPK10

KIT-autoinhibited = settings: concentration: 1 μM, replicates: in singlicate, n = 1
KIT = settings: concentration: 1 μM, replicates: in singlicate, n = 1
LATS1 = settings: concentration: 1 μM, replicates: in singlicate, n = 1
LATS2 = settings: concentration: 1 μM, replicates: in singlicate, n = 1
LCK = settings: concentration: 1 μM, replicates: in singlicate, n = 1
LIMK1 = settings: concentration: 1 μM, replicates: in singlicate; n = 1
LIMK2 = settings: concentration: 1 μM, replicates: in singlicate, n = 1
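Further: KINOMEscan kinase panel screen.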

Row | Structure (SMILES) | %Inh (JNK1) [%] | %Inh (JNK2) [%] | %Inh (JNK3) [%] | %Inh (KIT-autoinhibited) [%] | %Inh (KIT) [%] | %Inh (LATS1) [%] | %Inh (LATS2) [%] | %Inh (LCK) [%] | %Inh (LIMK1) [%] | %Inh (LIMK2) [%] | %Inh (JNK1; 1 µM) | %Inh (JNK2; 1 µM) | %Inh (JNK3; 1 µM) | %Inh (KIT-autoinhibited; 1 µM) | %Inh (KIT; 1 µM) | %Inh (LATS1; 1 µM) | %Inh (LATS2; 1 µM) | %Inh (LCK; 1 µM) | %Inh (LIMK2; 1 µM)
1 | CCc1nc(-c2cccc(N(C)S(=O)(=O)c3ccccc3)c2)c(-c2ccnc(Nc3ccc(N4CCN(C(C)=O)CC4)nc3)n2)s1 [GSK1645895] | 23 | 30 | 22 | 8 | 19 | 0 | 20 | 44 | 31 | 0 |  |  |  |  |  |  |  |  | 
2 | CCn1c(-c2ccncc2)nc2cnccc21 [SB-735216] | 23 | 11 | 17 | 10 | 0 | 17 | 9 | 0 | 12 | 0 |  |  |  |  |  |  |  |  | 
3 | CN1CCC(n2cnc(-c3ccc(F)cc3)c2-c2ccnc(NC3CCNCC3)n2)CC1 [SB-229482] | 71 | 96 | 92.4 | 0 | 25 | 0 | 8 | 0 | 0 | 30 |  |  |  |  |  |  |  |  | 
4 | c1ccc(-c2ccc3c(-c4ccnc(Nc5ccc6c(c5)OCCO6)n4)cnn3n2)cc1 [GW818941] | 28 | 4 | 8 | 0 | 10 | 11 | 0 | 22 | 27 | 0 |  |  |  |  |  |  |  |  | 
5 | CNc1nccc(-c2c(-c3ccc(F)cc3)ncn2CCCN2CCOCC2)n1 [SB-222516] | 12 | 0 | 0 | 4 | 2 | 0 | 0 | 1 | 11 | 95.2 |  |  |  |  |  |  |  |  | 
6 | O=C(CCO)NCCn1ccc2ncnc(Nc3ccc(Oc4cccc(C(F)(F)F)c4)c(Cl)c3)c21 | 8 | 0 | 1 | 0 | 0 | 5 | 2 | 26 | 0 | 0 |  |  |  |  |  |  |  |  | 
7 | COc1ccc(-c2nc3n(c2-c2ccncc2)CCC3)cc1 [SKF-104493] |  |  |  |  |  |  |  |  | 0 |  | 46% and 22% | 37% and 50% | 47% and 65% | 0% and 19% | 0% and 25% | 0% and 19% | 16% and 12% | 26% and 23% | 0% and 3%
8 | CC(C)(C)c1ccc(-n2cnc3c(N)ncnc32)cc1 [SKF-97263] | 21 | 3 | 1 | 1 | 38 | 0 | 18 | 8 | 8 | 0 |  |  |  |  |  |  |  |  | 
9 | Cl.Cn1ccc(-c2cccc(Nc3ccnc4cc(-c5nccs5)ccc34)c2)n1 [GW525701] | 12 | 13 | 2 | 0 | 33 | 0 | 0 | 3 | 0 | 0 |  |  |  |  |  |  |  |  | 
10 | Nc1nc(-c2ccc3c(N)n[nH]c3c2)cc(N2CCCCC2)n1 [GSK2228768] | 5 | 11 | 0 | 0 | 5 | 0 | 0 | 3 | 0 | 0 |  |  |  |  |  |  |  |  | 
11 | Fc1cccc(COc2ccc(Nc3ncnc4cc[nH]c34)cc2Cl)c1 | 33 | 17 | 46 | 6 | 24 | 26 | 25 | 25 | 22 | 17 |  |  |  |  |  |  |  |  | 
12 | Cl.Cl.c1ccc(-c2cc3ccncc3cc2OC2CCNCC2)cc1 [GSK1122999] | 14 | 15 | 0 | 0 | 18 | 33 | 50 | 38 | 18 | 34 |  |  |  |  |  |  |  |  | 
13 | FC(F)(F)c1ccc(-c2cc(-c3c[nH]nc3-c3ccccn3)ccn2)cc1 [GW599550] | 0 | 5 | 0 | 0 | 26 | 0 | 40 | 25 | 7 | 0 |  |  |  |  |  |  |  |  | 
14 | NC(=O)c1sc(-n2cnc3ccccc32)cc1OCc1ccccc1F [GSK1024306] | 3 | 28 | 14 | 0 | 0 | 0 | 0 | 9 | 0 | 20 |  |  |  |  |  |  |  |  | 
15 | N#Cc1ccc(Oc2ccc(Nc3ncnc4cc[nH]c34)cc2Cl)cc1 | 58 | 9 | 20 | 3 | 31 | 22 | 23 | 0 | 13 | 0 |  |  |  |  |  |  |  |  | 
16 | COc1ccc(Nc2nccc(N3CCC(NC(=O)Nc4ccc5c(c4)OCO5)C3)n2)cc1 (stereo not shown) [GSK1379745] | 18 | 20 | 20 | 0 | 48 | 0 | 0 | 24 | 0 | 26 |  |  |  |  |  |  |  |  | 
17 | CSc1nn2c(=O)cc(N3CCOCC3)nc2n1Cc1cccc(Cl)c1Cl [GSK2347225] | 11 | 26 | 10 | 0 | 23 | 9 | 9 | 31 | 11 | 19 |  |  |  |  |  |  |  |  | 

Row | Structure (SMILES) | %Inh (JNK1) [%] | %Inh (JNK2) [%] | %Inh (JNK3) [%] | %Inh (KIT-autoinhibited) [%] | %Inh (KIT) [%] | %Inh (LATS1) [%] | %Inh (LATS2) [%] | %Inh (LCK) [%] | %Inh (LIMK1) [%] | %Inh (LIMK2) [%] | %Inh (JNK1; 1 µM) | %Inh (JNK2; 1 µM) | %Inh (JNK3; 1 µM) | %Inh (KIT-autoinhibited; 1 µM) | %Inh (KIT; 1 µM) | %Inh (LATS1; 1 µM) | %Inh (LATS2; 1 µM) | %Inh (LCK; 1 µM) | %Inh (LIMK2; 1 µM)
18 | Cc1cc(N2CCC(NS(=O)(=O)c3ccc(F)cc3)CC2)nc(Nc2cccc(C#N)c2)n1.O=C(O)C(F)(F)F [GSK1653537] | 16 | 17 | 0 | 0 | 0 | 0 | 0 | 10 | 0 | 0 |  |  |  |  |  |  |  |  | 
19 | Nc1nc(-c2ccc3c(N)n[nH]c3c2)cc(N2CCC[C@@H](C(=O)Nc3ccccc3)C2)n1.O=C(O)C(F)(F)F.O=C(O)C(F)(F)F [GSK2288359] | 0 | 0 | 0 | 4 | 25 | 0 | 16 | 0 | 10 | 7 |  |  |  |  |  |  |  |  | 
20 | COC(=O)c1cccc(NC(=O)NCCNc2ccnc(Nc3ccc(F)cc3)n2)c1 [GSK1379883] | 18 | 25 | 7 | 0 | 23 | 0 | 0 | 5 | 0 | 19 |  |  |  |  |  |  |  |  | 
21 | Nc1nc(-c2cccnc2)c(-c2ccnc3ccccc23)s1 [GW684083] | 23 | 29 | 11 | 0 | 23 | 0 | 26 | 17 | 0 | 0 |  |  |  |  |  |  |  |  | 
22 | CCc1nc(-c2cccc(C)c2)c(-c2ccnc(NC(=O)c3ccccc3)c2)s1 | 53 | 79 | 93.3 | 6 | 21 | 30 | 100 | 0 | 0 | 0 |  |  |  |  |  |  |  |  | 
23 | Cn1cc(-c2ccc3c(c2)CCN3C(=O)Cc2cccc(C(F)(F)F)c2)c2c(N)ncnc21 [GSK2606414] | 1 | 0 | 0 | 0 | 87 | 0 | 0 | 20 | 0 | 9 |  |  |  |  |  |  |  |  | 
24 | CS(=O)(=O)CCNCc1nc(-c2ccc3ncnc(Nc4ccc(OCc5cccc(F)c5)c(Cl)c4)c3c2)cs1.Cl [GW583340] | 0 | 0 | 0 | 0 | 7 | 0 | 9 | 5 | 0 | 3 |  |  |  |  |  |  |  |  | 
25 | COc1ccc(NC(=O)Nc2ccc(C)c(-c3ccc(C(=O)Nc4ccncc4)cc3)c2)cc1 [GSK1398475] | 5 | 4 | 0 | 0 | 100 | 0 | 6 | 47 | 0 | 22 |  |  |  |  |  |  |  |  | 
26 | CC(C)N1CCC(n2cnc(-c3ccc(F)cc3)c2-c2ccnc(N)n2)CC1 [SB-223132] | 23 | 12 | 0 | 0 | 0 | 0 | 0 | 14 | 0 | 9 |  |  |  |  |  |  |  |  | 
27 | Cc1ccc(C)c(NC(=O)NCCNc2ccnc(Nc3ccc(F)cc3)n2)c1 [GSK1379878] | 13 | 13 | 2 | 0 | 0 | 0 | 0 | 3 | 0 | 0 |  |  |  |  |  |  |  |  | 
28 | COc1cc2ncnc(Nc3ccc(OCc4ccccc4Br)c(Cl)c3)c2cc1OC.Cl [GI261590] | 15 | 10 | 0 | 0 | 3 | 8 | 3 | 57 | 0 | 3 |  |  |  |  |  |  |  |  | 
29 | COc1ccc(Nc2nccc(N3CCC(NC(=O)c4cccc(NC(C)=O)c4)C3)n2)cc1 (stereo not shown) [GSK1379732] | 16 | 23 | 26 | 0 | 7 | 0 | 9 | 9 | 0 | 0 |  |  |  |  |  |  |  |  | 
30 | O=C(Nc1ccccc1F)NC1CCN(c2ccnc(Nc3ccc(F)cc3)n2)C1 (stereo not shown) [GSK1379722] | 29 | 31 | 23 | 0 | 5 | 0 | 0 | 14 | 10 | 0 |  |  |  |  |  |  |  |  | 
31 | COc1ccc(-c2oc3ncnc(N)c3c2-c2ccc(OC)cc2)cc1 [SB-589132] | 30 | 10 | 0 | 29 | 49 | 100 | 0 | 54 | 24 | 8 |  |  |  |  |  |  |  |  | 
32 | COc1cc2c(Nc3cccc(NC(=O)c4ccccc4)c3)ncnc2cc1OCCCN1CCOCC1 [GSK223810] | 34 | 58 | 31 | 0 | 93.4 | 0 | 0 | 84 | 13 | 7 |  |  |  |  |  |  |  |  | 
33 | Cn1ccc2ncnc(Nc3ccc(Oc4cccc(Cl)c4)c(Cl)c3)c21 | 8 | 0 | 0 | 0 | 24 | 44 | 0 | 0 | 0 | 6 |  |  |  |  |  |  |  |  | 
34 | Nc1nccc2scc(-c3ccc4c(c3)CCN4C(=O)Cc3cc(F)ccc3F)c12 [GSK2587663] | 22 | 26 | 8 | 0 | 64 | 0 | 8 | 22 | 4 | 13 |  |  |  |  |  |  |  |  | 
